{
  "source": "the supplement of paper PMC10037445",
  "key": {"RAW-Dual [1]": {"tested_on": "RAW-Dual", "assay": "NF-kB SEAP reporter activity, fold change vs agonist alone; cytotoxicity flag (confluency mask): cytotoxic (confluency <70% of control); higher = enhanced NF-kB activity", "in_short": "(§1)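 Library stock was pin-tooled at 50 nL into 384-well plates of RAW-Dual macrophages (50,000 cells/well, DMEM), followed 1 h later by a PRR agonist, and the cells were kept at 37 °C, 5% CO2. Supernatant collected after 20 hours was read for IRF by QuantiLuc luminescence and for NF-κB by QuantiBlue absorbance at 620 nm. Reporter activity is fold change over agonist-alone wells, and a well counted as cytotoxic when its IncuCyte confluency was below 70% of agonist controls in both mask sets.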"}, "RAW-Dual [2]": {"tested_on": "RAW-Dual", "assay": "NF-kB SEAP reporter activity, fold change vs agonist alone; higher = enhanced NF-kB activity", "settings": "library stock concentration (final ~1000-fold dilution): 10 mM", "in_short": "as §1"}, "RAW-Dual [3]": {"tested_on": "RAW-Dual", "assay": "NF-kB SEAP reporter activity, fold change vs agonist alone; cytotoxicity flag (confluency mask): not cytotoxic; higher = enhanced NF-kB activity", "in_short": "as §1"}, "[4]": {"settings": "agonist: ODN 1826 (TLR9) 0.5 ug/mL"}, "[5]": {"settings": "agonist: Pam2CSK4 (TLR2/6) 0.1 ug/mL"}, "[6]": {"settings": "agonist: Pam3CSK4 (TLR2/1) 0.1 ug/mL"}, "[7]": {"settings": "cytotoxicity flag (confluency mask): not cytotoxic, agonist: Imiquimod (TLR7) […]"}, "[8]": {"settings": "cytotoxicity flag (confluency mask): not cytotoxic, agonist: MPLA (TLR4) […]"}},
  "note": "The full ranking holds about 2,900 compounds; the median of “NF-kB SEAP reporter activity, fold change vs agonist alone” is about 0.99, and the highest 2% start at about 2.6. For the sample, the highest values were picked, then their nearest neighbours and some compounds at random.",
  "data": [
    {"compound": "CN1C(=O)C(C)(C)Oc2c(-c3cn(C)c(=O)c4[nH]ccc34)cc(S(C)(=O)=O)cc21", "note": "(library stock concentration (final ~1000-fold dilution): 10 mM)", "values": [
      {"measurement": "NF-kB SEAP reporter activity", "setting": "RAW-Dual [1]; agonist: LPS (TLR4) 0.1 ug/mL", "result": 2.16},
      {"measurement": "NF-kB SEAP reporter activity", "setting": "RAW-Dual [1]; [4]", "result": 1.73},
      {"measurement": "NF-kB SEAP reporter activity", "setting": "RAW-Dual [1]; [5]", "result": 0.658},
      {"measurement": "NF-kB SEAP reporter activity", "setting": "RAW-Dual [1]; [6]", "result": 1.99}
    ]},
    {"compound": "CN1C(=O)C(C)(C)Oc2c(-c3cn(C)c(=O)c4[nH]ccc34)cc(S(C)(=O)=O)cc21", "values": [
      {"measurement": "NF-kB SEAP reporter activity", "setting": "RAW-Dual [2]; cytotoxicity flag (confluency mask): cytotoxic (confluency <70% of control), agonist: Imiquimod (TLR7) […]", "result": 1.56},
      {"measurement": "NF-kB SEAP reporter activity", "setting": "RAW-Dual [2]; cytotoxicity flag (confluency mask): cytotoxic (confluency <70% of control), agonist: MPLA (TLR4) […]", "result": 2.34}
    ]},
    {"compound": "CCNC(=O)c1cc2c(-c3cc(C(C)(C)O)ccc3Oc3c(C)cc(F)cc3C)cn(C)c(=O)c2[nH]1", "note": "(library stock concentration (final ~1000-fold dilution): 10 mM)", "values": [
      {"measurement": "NF-kB SEAP reporter activity", "setting": "RAW-Dual [1]; agonist: LPS (TLR4) 0.1 ug/mL", "result": 0.903},
      {"measurement": "NF-kB SEAP reporter activity", "setting": "RAW-Dual [1]; [4]", "result": 1.34},
      {"measurement": "NF-kB SEAP reporter activity", "setting": "RAW-Dual [1]; [5]", "result": 0.318},
      {"measurement": "NF-kB SEAP reporter activity", "setting": "RAW-Dual [1]; [6]", "result": 0.842}
    ]},
    {"compound": "CC1OC(OC2C(CO)OC(OCC3OC(OC(=O)[C@]45CC[C@@H](C)[C@H](C)[C@H]4C4=CCC6[C@@]7(C)C[C@@H](O)[C@@H](O)[C@@](C)(CO)C7CC[C@@]6(C)[C@]4(C)CC5)C(O)C(O)C3O)C(O)C2O)C(O)C(O)C1O", "note": "(some centres undefined) (library stock concentration (final ~1000-fold dilution): 10 mM)", "values": [
      {"measurement": "NF-kB SEAP reporter activity", "setting": "RAW-Dual [3]; agonist: LPS (TLR4) 0.1 ug/mL", "result": 1.08},
      {"measurement": "NF-kB SEAP reporter activity", "setting": "RAW-Dual [3]; [4]", "result": 0.915},
      {"measurement": "NF-kB SEAP reporter activity", "setting": "RAW-Dual [3]; [5]", "result": 1.06},
      {"measurement": "NF-kB SEAP reporter activity", "setting": "RAW-Dual [3]; [6]", "result": 1.1}
    ]},
    {"compound": "CC1OC(OC2C(CO)OC(OCC3OC(OC(=O)[C@]45CC[C@@H](C)[C@H](C)[C@H]4C4=CCC6[C@@]7(C)C[C@@H](O)[C@@H](O)[C@@](C)(CO)C7CC[C@@]6(C)[C@]4(C)CC5)C(O)C(O)C3O)C(O)C2O)C(O)C(O)C1O", "note": "(some centres undefined)", "values": [
      {"measurement": "NF-kB SEAP reporter activity", "setting": "RAW-Dual [2]; [7]", "result": 0.975},
      {"measurement": "NF-kB SEAP reporter activity", "setting": "RAW-Dual [2]; [8]", "result": 1.12}
    ]},
    {"compound": "Cc1c(CN2CCC(Nc3ncnc4sc(CC(F)(F)F)cc34)CC2)ccc2[nH]c(C#N)cc12", "values": [
      {"measurement": "NF-kB SEAP reporter activity", "setting": "RAW-Dual [2]; [7]", "result": 0.878},
      {"measurement": "NF-kB SEAP reporter activity", "setting": "RAW-Dual [2]; [8]", "result": 0.915}
    ]},
    {"compound": "Cc1c(CN2CCC(Nc3ncnc4sc(CC(F)(F)F)cc34)CC2)ccc2[nH]c(C#N)cc12", "note": "(library stock concentration (final ~1000-fold dilution): 10 mM)", "values": [
      {"measurement": "NF-kB SEAP reporter activity", "setting": "RAW-Dual [3]; agonist: LPS (TLR4) 0.1 ug/mL", "result": 1.32},
      {"measurement": "NF-kB SEAP reporter activity", "setting": "RAW-Dual [3]; [4]", "result": 0.176},
      {"measurement": "NF-kB SEAP reporter activity", "setting": "RAW-Dual [3]; [5]", "result": 0.631},
      {"measurement": "NF-kB SEAP reporter activity", "setting": "RAW-Dual [3]; [6]", "result": 0.575}
    ]},
    {"compound": "O=C(NC1=CC(=O)[C@H]2O[C@H]2[C@H]1O)c1ccccc1O", "note": "(library stock concentration (final ~1000-fold dilution): 10 mM)", "values": [
      {"measurement": "NF-kB SEAP reporter activity", "setting": "RAW-Dual [3]; agonist: LPS (TLR4) 0.1 ug/mL", "result": 0.727},
      {"measurement": "NF-kB SEAP reporter activity", "setting": "RAW-Dual [3]; [4]", "result": 0.951},
      {"measurement": "NF-kB SEAP reporter activity", "setting": "RAW-Dual [3]; [5]", "result": 0.806},
      {"measurement": "NF-kB SEAP reporter activity", "setting": "RAW-Dual [3]; [6]", "result": 0.551}
    ]},
    {"compound": "O=C(NC1=CC(=O)[C@H]2O[C@H]2[C@H]1O)c1ccccc1O", "values": [
      {"measurement": "NF-kB SEAP reporter activity", "setting": "RAW-Dual [2]; [7]", "result": 1},
      {"measurement": "NF-kB SEAP reporter activity", "setting": "RAW-Dual [2]; [8]", "result": 1.08}
    ]},
    {"compound": "COc1ccc(CNC(=O)CCl)cc1OC", "values": [
      {"measurement": "NF-kB SEAP reporter activity", "setting": "RAW-Dual [2]; [7]", "result": 1.02},
      {"measurement": "NF-kB SEAP reporter activity", "setting": "RAW-Dual [2]; [8]", "result": 0.962}
    ]},
    {"compound": "COc1cc(OC)c(C=CS(=O)(=O)Cc2ccc(OC)c(NCC(=O)O)c2)c(OC)c1", "note": "(library stock concentration (final ~1000-fold dilution): 10 mM)", "values": [
      {"measurement": "NF-kB SEAP reporter activity", "setting": "RAW-Dual [3]; agonist: LPS (TLR4) 0.1 ug/mL", "result": 4.24},
      {"measurement": "NF-kB SEAP reporter activity", "setting": "RAW-Dual [3]; [4]", "result": 3.24},
      {"measurement": "NF-kB SEAP reporter activity", "setting": "RAW-Dual [3]; [5]", "result": 2.21},
      {"measurement": "NF-kB SEAP reporter activity", "setting": "RAW-Dual [3]; [6]", "result": 2.56}
    ]}
  ]
}
